Out of some 39,000 compounds screened, about 3,300 (8.5%) were called active. This excerpt belongs to a sample that is enriched for actives.

In this assay the test system is HepG2. Description: cytotoxicity call (relative viability < 0.9). The conditions noted are these: 10 µM.
On to `C[C@]12CC/C(=N\OCCN)C[C@@H]1C(=O)C[C@@H]1[C@@H]2CC[C@]2(C)C(=O)CC[C@@H]12`, for which the cytotoxicity call was “inactive”.

As for `COc1cc(C2c3cc4c(cc3C(O)C3COC(=O)C23)OCO4)cc(OC)c1OC` (stereo unspecified), the cytotoxicity call was “active”. For `C1CCC(NC2CCCC2)CC1`, the cytotoxicity call is “inactive”. As to `CC[C@@H](CN)c1ccccc1`, the cytotoxicity call was “inactive”.

Regarding `Oc1cc2c(cc1O)CNCC2`, the cytotoxicity call was “inactive”. In the case of `COC(=O)[C@]1(Cc2ccccc2CN=[N+]=[N-])N=C(c2ccc(OCCCO)cc2)O[C@@H]1c1ccccc1CN=[N+]=[N-]`, the cytotoxicity call was “active”. As for `CCOc1ccc(N2CCNCC2)nn1`, the cytotoxicity call was “inactive”. As for `O=C(NC(=O)c1c(F)cccc1F)Nc1cc(Cl)c(OC(F)(F)[C@@H](F)C(F)(F)F)cc1Cl`, the cytotoxicity call is “inactive”. Take `O=C(NC(=O)c1c(F)cccc1F)Nc1ccc(Cl)cc1`: the cytotoxicity call was “inactive”.

Turning to `Cc1cccc([C@H](CN)N(C)C)c1`, the cytotoxicity call was “inactive”. For `CC12CCC3c4ccc(OC(=O)N(CCCl)CCCl)cc4CCC3C1CCC2O` (stereo unspecified), the cytotoxicity call is “active”.

On to `NCCc1nnc2n1CCCCC2`, for which the cytotoxicity call was “inactive”. With `Nc1nc(=O)c2ncn([C@H]3O[C@@H](COP(=O)(O)OP(O)(O)=S)[C@H](O)[C@@H]3O)c2[nH]1` the entry was “inactive”; with `C=C1[C@@H](C)[C@H]2[C@H](Cc3ccccc3)NC(=O)[C@]23[C@H](OC(C)=O)/C=C/[C@](C)(O)C(=O)[C@@H](C)C/C=C/[C@H]3[C@@H]1O`, “active”.

`c1ccc2c(c1)[nH]c1cnccc12`: the cytotoxicity call was “inactive”. `COc1cc2c(cc1O)CCNC2C` (stereo unspecified): the cytotoxicity call was “inactive”. Turning to `O=C(O)Cc1cnc[nH]1`, the cytotoxicity call is “inactive”.

Regarding `CC1OC(OC2CCC3(C=O)C4CCC5(C)C(C6=CC(=O)OC6)CCC5(O)C4CCC3(O)C2)C(O)C(O)C1O` (stereo unspecified), the cytotoxicity call is “active”.

`C[CH2][Hg][S]c1ccccc1C(=O)[O-].[Na+]`: the cytotoxicity call was “active”.

In the case of `CCOCC(=O)N1CC[C@H]2CNC[C@H]21`, the cytotoxicity call is “inactive”. Regarding `CC(C)(C)[C@]1(O)C[C@@H]2OC(=O)C[C@@]23C(=O)O[C@@H]2OC(=O)[C@H](O)[C@]213`, the cytotoxicity call was “inactive”. For the molecule `C[C@H](N)[C@H](O)c1ccc(O)c(O)c1`, the cytotoxicity call is “inactive”. Take `CN1[C@H](CO)[C@H]2c3ccccc3NC[C@H]21`: the cytotoxicity call was “inactive”. As for `CN1[C@@H]2CC[C@@H]1C[C@H](O)C2` (stereo partly specified), the cytotoxicity call is “inactive”. Consider `CCS(=O)(=O)N1C[C@@H]2CCN[C@@H]2C1`, for which the cytotoxicity call is “inactive”.

Take `CCN1C[C@]2(OC(=O)c3ccccc3NC(C)=O)CC[C@@H](OC)[C@@]34[C@H]5C[C@@H]6[C@@H](OC)C[C@](O)([C@@H](C[C@@H]23)[C@@H]14)[C@]5(O)[C@H]6OC`: the cytotoxicity call is “inactive”. For `CCN1CCN(c2nc([N+](=O)[O-])nn2C)CC1`, the cytotoxicity call is “inactive”.

`[N-]=[N+]=NCc1ccccc1C[C@@]1(C(=O)NCCN2CCOCC2)N=C(c2ccc(OCCCO)cc2)O[C@@H]1c1ccccc1N=[N+]=[N-]`: the cytotoxicity call is “active”. For `[O-][n+]1ccccc1[S][Zn][S]c1cccc[n+]1[O-]` the value was “active”; for `COc1ccc2c3c([nH]c2c1)C(C)=NCC3`, “inactive”; for `CC(C)C[C@H]1C(=O)N2CCC[C@H]2[C@]2(O)O[C@](NC(=O)[C@@H]3C=C4c5cccc6[nH]c(Br)c(c56)C[C@H]4N(C)C3)(C(C)C)C(=O)N12`, “inactive”. Take `Cc1nc[nH]c1CCN`: the cytotoxicity call is “inactive”. In the case of `C[C@@H]1CN([C@H](C)CO)C(=O)CCCn2nncc2CO[C@@H]1CN(C)C(=O)Oc1ccc2ccccc2c1`, the cytotoxicity call is “inactive”. On to `O[C@H]1CNC[C@@H]1N1CCCCC1`, for which the cytotoxicity call was “inactive”. As to `O[C@@H]1[C@@H]2C[C@H]3[C@H]1N[C@@H]1C[C@@H]2[C@@H]3[C@H]1O`, the cytotoxicity call was “inactive”.

Consider `C=C[C@H]1CN2CC[C@@H]1C[C@@H]2CO`, for which the cytotoxicity call is “inactive”.

Values taken from the antibiotic and cytotoxicity screens of Wong et al. (2023).
